Reference: PubChem BioAssay AID2284075 (EPA ToxCast)
The source made the active and inactive calls. The calls were made as follows: active = hit-call score of the fitted dose curve at least 0.9, where 1 is the maximum; inactive = score below 0.9.

target: human Aurora-A (AURKA) Other Protein Kinase, AURKA (gene 6790) (UniProt O14965); assay: ERF_FR_ENZ_hAURKA: Eurofins (ERF) Enzymatic Radiometric [10 uM ATP] KinaseProfiler LeadHunter Assay for human Aurora-A (AURKA) Other Protein Kinase
Protocol: ERF_FR_ENZ_hAURKA is a biochemical, single-readout assay that uses extracted gene-proteins in a cell-free assay. Measurements were taken 0.25 hour after chemical dosing in a 96-well plate. See Aurora-A Human Other Protein Kinase Enzymatic LANCE Assay [Km ATP], Cerep.ERF_FR_ENZ_hAURKA is an assay component calculated from the ERF_FR_ENZ_hAURKA assay. It is designed to measure enzyme activity using a type of enzyme reporter as detected by fluorescence intensity with LANCE technology.Data from the assay component ERF_FR_ENZ_hAURKA was analyzed at the assay endpoint, ERF_FR_ENZ_hAURKA, in the positive analysis fitting direction relative to DMSO as the negative control and baseline of activity. Using a type of enzyme reporter, loss-of-signal activity can be used to understand changes in enzymatic activity as they relate to gene AURKA. To generalize the intended target to other relatable targets, this assay endpoint is annotated to the kinase intended target family, where the subfamily is serine/threonine kinase.
Aurora-A (h) is incubated with 8 mM MOPS pH 7.0, 0.2 mM EDTA, 200 uM LRRASLG (Kemptide), 10 mM MgAcetate and [gamma-33P]-ATP (specific activity and concentration as required). The reaction is initiated by the addition of the Mg/ATP mix. After incubation for 40 minutes at room temperature, the reaction is stopped by the addition of phosphoric acid to a concentration of 0.5%. […]

Sequence of human Aurora-A (AURKA) Other Protein Kinase, AURKA (gene 6790) (O14965 whole entry, looked up): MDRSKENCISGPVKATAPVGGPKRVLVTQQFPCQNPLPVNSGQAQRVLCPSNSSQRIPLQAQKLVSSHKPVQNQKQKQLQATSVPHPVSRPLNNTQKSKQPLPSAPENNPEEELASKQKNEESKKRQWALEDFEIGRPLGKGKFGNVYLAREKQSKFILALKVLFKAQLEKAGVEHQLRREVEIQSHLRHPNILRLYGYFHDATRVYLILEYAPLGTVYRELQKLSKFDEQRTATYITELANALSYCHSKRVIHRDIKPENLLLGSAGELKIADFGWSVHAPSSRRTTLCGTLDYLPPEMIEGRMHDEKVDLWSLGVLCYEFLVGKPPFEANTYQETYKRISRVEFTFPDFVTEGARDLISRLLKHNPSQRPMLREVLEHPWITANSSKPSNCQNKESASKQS

Row | Structure (SMILES) | outcome
1 | O=C(/C=C/c1ccc(O)cc1)CC(=O)/C=C/c1ccc(O)cc1 | inactive
